Screening results as filed in PubChem.
IkB signaling: IkB Signaling | ABC-DLBCL IkBa-CBG/CBR dual luciferase ratio, 4 h; response scale: scaled: untreated 0%, proteasome inhibitor 100% | Potency, µM (titrated, usually from 57.1 µM), without a hit: at the top dose IkBa stabilization activation | 110,000 tested, 0.04% active | AID 445, 2006; active = well fitted curve in the direction sought with a large enough effect in the signal ratio, not every such curve was filed as active; inconclusive = small, poorly fitted or top-dose-only effect, or a change in a side signal; the % refers to the signal ratio;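 also: potency is read from the fitted curve at half-maximal effect; the direction sought is a rising ratio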
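Luminescence ratio of IκBα-fused green versus native red beetle luciferase in OCI-Ly3 cells, 4 h post-doxycycline with compound; red signal alone, scaled from basal (0%) to zero light (-100%), flagged nonspecific or cytotoxic effects.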
FLuc inh: qHTS Assay for Inhibitors of Firefly Luciferase; 72,000 tested, 2.2% active; Luciferin 4-monooxygenase (Photinus pyralis), P08659; Potency, µM (top dose mostly 57.1 µM), for inactives: at the top dose activity change, negative = inhibition, usual class: inhibitors; purified firefly luciferase, luminescence, 8 min; also: potency is read from the fitted curve at half-maximal effect; % is scaled to controls: 0 for no effect and ±100 for the full control effect; nearly all actives have a fitted effect of over 40% in size
Target sequence (P08659 whole entry, looked up): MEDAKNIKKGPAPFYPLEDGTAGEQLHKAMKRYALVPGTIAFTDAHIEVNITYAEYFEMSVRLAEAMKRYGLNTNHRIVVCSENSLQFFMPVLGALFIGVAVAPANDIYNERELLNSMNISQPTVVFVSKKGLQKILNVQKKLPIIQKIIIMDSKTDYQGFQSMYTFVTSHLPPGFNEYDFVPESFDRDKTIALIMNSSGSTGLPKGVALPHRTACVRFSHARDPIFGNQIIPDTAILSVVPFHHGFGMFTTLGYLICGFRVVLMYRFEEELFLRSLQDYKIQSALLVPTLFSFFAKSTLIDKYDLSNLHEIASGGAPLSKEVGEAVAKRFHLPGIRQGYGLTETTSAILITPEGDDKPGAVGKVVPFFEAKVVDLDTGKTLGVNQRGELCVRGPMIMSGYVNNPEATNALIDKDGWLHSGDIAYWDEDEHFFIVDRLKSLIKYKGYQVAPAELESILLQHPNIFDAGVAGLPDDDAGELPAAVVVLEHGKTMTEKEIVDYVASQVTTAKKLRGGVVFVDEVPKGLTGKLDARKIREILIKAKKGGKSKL
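Substrate buffer containing 10 uM ATP (pH 7.2 imidazole, Mg2+, KCl, detergent, BSA) is dispensed, compound pinned in, then luciferase/luciferin detector mix added. After 8 min at ambient temperature, light output is measured.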
p53ts 39C kill: qHTS Screen for Compounds that Selectively Target Cancer Cells with p53 Mutations: Cytotoxicity of p53ts Cells at the Nonpermissive Temperature. H1299-p53A138V viability at 39C, ATP luminescence, 24 h. Potency, µM (doses to about 46.1 µM), without a hit: top-dose activity change, negative = cell killing, most hits filed as cytotoxic. 130,000 tested, 1.5% active. AID 902, 2007; also: potency is read from the fitted curve at half-maximal effect; % is scaled to controls: 0 for no effect and ±100 for the full control effect; nearly all actives have a fitted effect of over 55% in size
IMPase inh: qHTS Assay for Identifying the Cell-Membrane Permeable IMPase Inhibitors | Inositol monophosphatase 1 (Rattus norvegicus), P97697 | AID 901, 2007 | CHO-M1 cells, IP1 accumulation, HTRF TR-FRET ratio | inhibition (IP1 accumulation), % at 46.1 µM | 120,000 tested, under 10 active; active = well fitted curve in the direction sought with a large enough effect in the signal ratio, not every such curve was filed as active; inconclusive = small, poorly fitted or top-dose-only effect, or a change in a side signal; inactive = no such curve, though single readings can be large or run the other way; the % refers to the signal ratio;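 also: cells stimulated with carbachol in lithium chloride buffer; plate controls were DMSO basal wells for no effect and reference inhibitor wells for full effect; higher means more IMPase inhibition seen as more IP1 and lower FRET ratio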
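CHO-M1 cells (CHO stably expressing M1 receptor), compound up to 46 uM final, stimulated with carbachol (50 uM as added) in buffer with 50mM LiCl, pH 7.4, 30 min at 37C. Cytosolic IP1 read by TR-FRET; AC50 from Hill fits.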
Hsp90 Hop PPI: qHTS Assay for Disrupters of an Hsp90 Co-Chaperone Interaction | AlphaScreen TPR2A-His6 binding biotin-Hsp90 C-terminal peptide | Hsp90 C-terminal peptide / TPR2A (Hop) interaction, human | Potency, µM (top dose mostly 57 µM), inactives show top-dose activity change, negative = inhibition | 71,000 tested, 0.44% active; active = well fitted curve in either direction with a large enough effect; inconclusive = small, poorly fitted or top-dose-only effect, or another doubt; also: potency is read from the fitted curve at half-maximal effect; % is scaled to controls: 0 for no effect and ±100 for the full control effect
p53ts 32C kill: qHTS Screen for Compounds that Selectively Target Cancer Cells with p53 Mutations: Cytotoxicity of p53ts Cells at the Permissive Temperature. H1299-p53A138V at 32C, ATP luminescence viability, 24 h. Potency, µM (doses to about 46.1 µM), for inactives: at the top dose activity change, negative = cytotoxicity, hits mostly cytotoxic. 130,000 tested, 0.93% active;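 also: potency is read from the fitted curve at half-maximal effect; 0% = DMSO and -100% = full killing by reference compound; nearly all actives have a fitted effect of over 55% in size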
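ATP-content luminescence (ATPlite) read-out after 24 h compound exposure at 32C in H1299-p53A138V cells (600/well). Tested up to 46 uM. Normalized to DMSO (0%) and 100 uM tamoxifen (100% killing); Hill-fit AC50.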
An asterisk follows results filed as active; ! = a repeat was not active; [ ] = dose if it differs, or a comment. Many of the other results were omitted from the sample, so hits are more common in it than they were. Unless noted, calls follow the shape of the dose curve; as a rule, active = well fitted curve in the direction sought with a large enough effect; inconclusive = small, poorly fitted or top-dose-only effect, or another doubt; inactive = no such curve, though single readings can be large; an effect the other way counts as inactive or inconclusive.

Results for O=C(NCCCn1ccnc1)C(F)(F)C(F)(F)C(=O)NCCCn1ccnc1 ?
IkB signaling: -0.2%; FLuc inh: 0.0%; p53ts 39C kill: -2.2%; IMPase inh: 3.7; Hsp90 Hop PPI: 25.1µM*; p53ts 32C kill: -0.6%

How did Cc1cccc2c1-c1sc(C(=O)NCc3ccc(Cl)cc3)cc1CO2 do in these assays?
IkB signaling: inconclusive; p53ts 39C kill: inconclusive; p53ts 32C kill: -19.6%

What do the screens show for `O=C1c2ccccc2C(=O)c2c(NC3CCCCC3)ccc(Nc3ccc(S(=O)(=O)O)cc3)c21`?
IkB signaling: 4.5%[11.4 µM]; FLuc inh: -12.5%[11.4 µM]; p53ts 39C kill: 2.4%[9.22 µM]; Hsp90 Hop PPI: 3.98µM*; p53ts 32C kill: -8.5%[9.22 µM]

How did O=Nc1c(-c2c(O)[nH]c3ccccc23)[nH]c2ccccc12 do in these assays?
IkB signaling: inconclusive; FLuc inh: 25.1µM*!; p53ts 39C kill: 25.1µM*; IMPase inh: 20.5; Hsp90 Hop PPI: 12.6µM*!; p53ts 32C kill: 25.1µM*

What do the screens show for `CCCCNC(=O)c1cnn2c(C)c(Cc3c(C)cc(C)cc3C)c(C)nc12`?
IkB signaling: inconclusive; p53ts 39C kill: 15.8µM*; p53ts 32C kill: inconclusive

How did CC(C)Cn1c(=O)c2sccc2n2c(CCCC(=O)NCCc3ccc(Cl)cc3)nnc12 do in these assays?
IkB signaling: 4.7%; p53ts 39C kill: -12.9%; p53ts 32C kill: 0.7%

Results for Oc1ccccc1OCc1nc2ccccc2s1 ?
IkB signaling: inconclusive; FLuc inh: 20µM*; p53ts 39C kill: -17.4%; IMPase inh: 0.6; Hsp90 Hop PPI: 0.7%[11 µM]; p53ts 32C kill: -23.9%

Results for Cc1nnc2ccc(N3CCN(C(=O)c4ccccc4)CC3)nn12 ?
IkB signaling: 2.7%; FLuc inh: 0.4%; p53ts 39C kill: 3.8%; IMPase inh: 1.7; Hsp90 Hop PPI: -2.7%; p53ts 32C kill: -0.4%

What do the screens show for `Cc1ccc(NC(=O)C(=O)NCC(c2cccnc2)N2CCN(Cc3ccccc3)CC2)cc1C` (stereo not given)?
IkB signaling: inconclusive; p53ts 39C kill: -5.7%; p53ts 32C kill: -2.3%

What do the screens show for `O=S(=O)(c1ccc(F)cc1)N1CCC(n2c(C(F)(F)F)nc3cccnc32)CC1`?
IkB signaling: 1.2%; p53ts 39C kill: -9.8%; p53ts 32C kill: -2.7%

What do the screens show for `COc1ccc(-c2noc(-c3ccccc3-c3ccccc3)n2)cc1OC`?
IkB signaling: 1.9%; FLuc inh: -1.8%; p53ts 39C kill: -0.7%; IMPase inh: 7.7; Hsp90 Hop PPI: inconclusive; p53ts 32C kill: 9.9%

What do the screens show for `O=C(CC1(O)C(=O)N(Cc2ccccc2)c2ccc(Br)cc21)c1ccccc1` (stereo not given)?
IkB signaling: inconclusive; p53ts 39C kill: 15.8µM*; IMPase inh: 17.9; p53ts 32C kill: inconclusive

How did C=CCCCC do in these assays?
IkB signaling: 0.1%; p53ts 39C kill: -16.2%; Hsp90 Hop PPI: 1.7%; p53ts 32C kill: 10.0%[1.84 µM]

How did COc1ccc(-c2noc(-c3cccc(OC)c3OC)n2)cc1 do in these assays?
IkB signaling: inconclusive; p53ts 39C kill: inconclusive; IMPase inh: -2.4; p53ts 32C kill: 12.6µM*

What do the screens show for `NC(=NC1C2CC3CC(C2)CC1C3)Nc1ccc(I)cc1` (stereo not given)?
IkB signaling: 0.8%; FLuc inh: 1.2%; p53ts 39C kill: 25.1µM*; IMPase inh: 9.5; Hsp90 Hop PPI: -4.4%; p53ts 32C kill: -7.9%

Results for COc1ccc(CNC(=O)c2cc(-c3ccc(Br)s3)nc3ccccc23)cc1 ?
IkB signaling: 0.9%; p53ts 39C kill: 10µM*; p53ts 32C kill: -5.5%

How did COc1ccc(C(=O)NCc2ccc3c(c2)CCN3C(=O)c2ccc(C)cc2)cc1 do in these assays?
IkB signaling: inconclusive; p53ts 39C kill: -17.1%; p53ts 32C kill: -5.7%

How did Cc1cc(NC(=O)CCC2CCCCC2)no1 do in these assays?
p53ts 39C kill: -10.2%; IMPase inh: -0.6; p53ts 32C kill: -13.5%

What do the screens show for `CCSc1ncc(Cl)c(C(=O)Nc2nc3ccc(OC)cc3s2)n1`?
IkB signaling: inconclusive; p53ts 39C kill: 9.1%; p53ts 32C kill: -0.2%

Results for COc1cccc(NS(=O)(=O)c2ccc3[nH]cc(C(=O)N(C)C4CCCCC4)c(=O)c3c2)c1 ?
IkB signaling: inconclusive; p53ts 39C kill: 16.9%; p53ts 32C kill: 4.6%

How did COc1cccc(-c2nnc(Nc3nc4c(F)cccc4s3)o2)c1 do in these assays?
IkB signaling: inconclusive; FLuc inh: 12.6µM*; p53ts 39C kill: 12.6µM*; IMPase inh: -21.7; Hsp90 Hop PPI: 1.2%; p53ts 32C kill: inconclusive

Results for Cc1ccc(CC(=O)Nc2nc3c(s2)CCCC3)cc1 ?
IMPase inh: 2.0

Results for Cc1ccc(Cl)cc1NC(=O)Cn1nnc2sc3c(c2c1=O)CCC(C(C)(C)C)C3 (stereo not given) ?
IkB signaling: -0.3%; p53ts 39C kill: -19.2%; p53ts 32C kill: 4.0%

How did Cc1nn(CCCC(=O)NCCc2ccc(Cl)cc2)c(=O)c2c1sc1ccccc12 do in these assays?
IkB signaling: 2.5%; p53ts 39C kill: 20µM*; p53ts 32C kill: inconclusive

How did COc1c(-c2coc3cc4c(cc3c2=O)CC(O)C(C)(C)O4)ccc2c1C=CC(C)(C)O2 (stereo not given) do in these assays?
p53ts 39C kill: 25.1µM*; p53ts 32C kill: inconclusive

Results for O=C(O)c1ccc(N[C@H](c2ccccc2)c2ccc3cccnc3c2O)cc1 ?
IkB signaling: 6.2%[11.4 µM]; FLuc inh: 1.9%[11.4 µM]; p53ts 39C kill: inconclusive; Hsp90 Hop PPI: -18.7%[11 µM]; p53ts 32C kill: -8.6%[9.22 µM]

What do the screens show for `COc1ccc(OCC(=O)OCc2cc(=O)n3nc(C4CC4)sc3n2)cc1`?
IkB signaling: -1.8%; p53ts 39C kill: -15.5%; p53ts 32C kill: 4.1%

How did O=C(NCCN1CCCC1)c1ccc(Cc2nc3ccccc3[nH]2)cc1 do in these assays?
p53ts 39C kill: 1.8%; p53ts 32C kill: 6.3%

What do the screens show for `O=C(CSc1nccn1Cc1ccc(F)cc1)Nc1ccc2c(c1)OCCO2`?
IkB signaling: 1.6%; p53ts 39C kill: -27.2%; p53ts 32C kill: 1.7%

Results for CN(C)c1ccc(-c2cc(N(C)Cc3ccco3)ncn2)cc1 ?
IkB signaling: -2.2%[11.4 µM]; FLuc inh: -14.4%[2.29 µM]; p53ts 39C kill: 12.6µM*; Hsp90 Hop PPI: -7.5%; p53ts 32C kill: 12.6µM*

What do the screens show for `COc1ccc2cc(C(=O)O)ccc2c1`?
IMPase inh: -13.4
